Screening results deposited in PubChem BioAssay by National Center for Advancing Translational Sciences (NCATS).
Lamin A splicing: qHTS Assay for Modulators of Lamin A Splicing; AID 1487, 2009; 200,000 compounds, 0.01% hits; HeLa LMNA splicing GFP/RFP minigene ratio, 48 h; Potency, µM (titrated, usually from 46.1 µM), usual class: inhibitors; active = well fitted inhibition curve with a large enough effect in the signal ratio, with a control signal flat, not every such curve was filed as active; inconclusive = small, poorly fitted or top-dose-only effect, or effect the other way, or a change in a side signal; the % refers to the signal ratio
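S3 HeLa cells stably expressing lamin A-EGFP splicing minigene plus DsRed2, 600 cells/well, 48 h compound exposure at 37C. Laser-scanning cytometry; analysed as GFP (500-530 nm)/RFP (575-640 nm) total intensity ratio; 0.5% DMSO vehicle.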
Rango dissoc inh: qHTS Assay for Inhibitors of RanGTP induced Rango (Ran-regulated importin-beta cargo) - Importin beta complex dissociation. Snurportin-1 (Homo sapiens) + GTP-binding nuclear protein Ran (Homo sapiens) + Importin …. Biochemical FRET Rango-importin beta, RanGTP-induced dissociation. Potency, µM (top dose mostly 46.1 µM). 340,000 compounds, 0.071% hits; also: nearly all actives have a fitted effect of over 45% in size
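Recombinant Rango FRET biosensor (EYFP–snurportin 1 IBB–cerulean CFP10) at 0.1 uM premixed with 0.25 uM importin beta in PBS, 1 mM DTT, 0.02% Tween-20, 0.1% BSA. Compound added 5 min; RanGTP-RCC1 (0.6 uM Ran, 2 mM GTP, 0.2 uM RCC1) then triggers release, read at 45 min.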
Rango complex inh: qHTS Assay for Inhibitors of Rango (Ran-regulated importin-beta cargo) - Importin beta complex formation; Potency, µM (titrated, usually from 92.2 µM); Importin subunit beta-1 (Homo sapiens), Q14974; 340,000 compounds, 0.031% hits; AID 540263, 2011; Rango CFP/YFP FRET sensor + importin beta, 45 min; also: nearly all actives have a fitted effect of over 15% in size
Target sequence (Q14974 whole entry, looked up): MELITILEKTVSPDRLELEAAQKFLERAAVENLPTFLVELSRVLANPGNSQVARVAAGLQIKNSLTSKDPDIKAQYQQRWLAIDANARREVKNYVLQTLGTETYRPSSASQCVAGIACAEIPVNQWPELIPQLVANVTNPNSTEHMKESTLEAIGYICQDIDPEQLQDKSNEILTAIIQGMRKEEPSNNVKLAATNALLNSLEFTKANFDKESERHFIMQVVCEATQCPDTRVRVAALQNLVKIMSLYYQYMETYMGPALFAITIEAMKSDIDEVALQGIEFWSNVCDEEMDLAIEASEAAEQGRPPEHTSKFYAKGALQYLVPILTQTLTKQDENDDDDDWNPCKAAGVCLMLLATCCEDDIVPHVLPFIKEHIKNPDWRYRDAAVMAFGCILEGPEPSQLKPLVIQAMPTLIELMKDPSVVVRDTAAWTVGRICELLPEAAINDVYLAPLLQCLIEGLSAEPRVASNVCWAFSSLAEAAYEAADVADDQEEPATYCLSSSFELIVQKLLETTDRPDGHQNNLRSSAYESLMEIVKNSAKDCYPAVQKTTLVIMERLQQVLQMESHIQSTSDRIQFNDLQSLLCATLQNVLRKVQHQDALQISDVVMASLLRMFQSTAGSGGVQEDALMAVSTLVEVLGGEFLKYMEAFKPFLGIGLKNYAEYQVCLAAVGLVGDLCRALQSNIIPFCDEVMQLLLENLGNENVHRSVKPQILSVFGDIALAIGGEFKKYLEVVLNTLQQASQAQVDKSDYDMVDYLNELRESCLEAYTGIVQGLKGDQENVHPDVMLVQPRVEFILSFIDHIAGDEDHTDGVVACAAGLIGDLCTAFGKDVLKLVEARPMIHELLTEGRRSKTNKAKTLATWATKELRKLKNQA
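FRET biosensor Rango (snurportin 1 IBB between N-terminal EYFP and C-terminal Cerulean), 50 nM in PBS/1 mM DTT/0.02% Tween-20/0.1% BSA, preincubated 5 min RT with compound; 0.125 microM importin beta added, 45 min RT, CFP/YFP FRET ratio read.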
Numbers stand for hits; [ ] = another dose, or the depositor's remark. This is a sample that favours compounds with a hit; in the whole collection about 0.1% have one here. Unless noted, calls follow the shape of the full dose curve.

Screening COc1cc(Br)c(C2CC(=O)Nc3cc(OC)c(OC)cc32)cc1OC (configuration not stated) returned Rango dissoc inh inactive and Rango complex inh inactive.
For N#C/C(=C(\O)Cc1ccccc1)c1nc2ccccc2[nH]1 the results were Lamin A splicing inactive, Rango dissoc inh inconclusive and Rango complex inh inactive.
For CC(=O)C(=Nc1ccc(Cl)cc1Cl)NNc1cccc(Cl)c1 the results were Lamin A splicing inconclusive, Rango dissoc inh inactive and Rango complex inh inactive.
N#C/C(=C\c1cn(CCOc2ccccc2F)c2ccccc12)C(=O)NCc1cccs1 was read as Lamin A splicing inactive, Rango dissoc inh 5.8µM and Rango complex inh inconclusive.
Screening NC(N)=NS(=O)(=O)c1ccc(NC(=S)NC(=O)c2sc3ccccc3c2Cl)cc1 returned Lamin A splicing inactive, Rango dissoc inh 21µM and Rango complex inh inconclusive.
CCN1/C(=C/c2cccc[n+]2C)Sc2ccc(OC)cc21 was read as Rango dissoc inh inactive and Rango complex inh inconclusive.
For Cc1c(N2C(=O)c3cccc4cccc(c34)C2=O)c(=O)n(-c2ccccc2)n1C the results were Lamin A splicing inactive, Rango dissoc inh inactive and Rango complex inh inactive.
Screening Cc1cccc(Nc2nnc(SC/C(O)=C(\C#N)c3nc4ccccc4[nH]3)s2)c1C returned Lamin A splicing inactive, Rango dissoc inh inconclusive and Rango complex inh inactive.
For CC(Sc1cccc[n+]1[O-])c1ccccc1 (configuration not stated) the results were Rango dissoc inh inactive and Rango complex inh inactive.
Screening N#C/C(=C(/O)CCl)c1nc2ccccc2[nH]1 returned Lamin A splicing inactive[9.22 µM], Rango dissoc inh 13µM and Rango complex inh inconclusive.
For Cc1ccc(C)c(OCCn2cc(/C=C(\C#N)C(=O)NCc3cccs3)c3ccccc32)c1 the results were Lamin A splicing inactive, Rango dissoc inh inactive and Rango complex inh inconclusive.
Screening COCCCn1c(=O)cc(C)[nH]c1=S returned Rango dissoc inh inactive and Rango complex inh inactive.
`COc1ccc(-c2ccc(-c3noc(-c4ccccc4)n3)c(OC)n2)cc1` gave Lamin A splicing inactive, Rango dissoc inh 2.1µM and Rango complex inh inconclusive.
`COc1nc(-c2ccccc2)ccc1-c1noc(-c2ccccc2)n1` gave Lamin A splicing inactive, Rango dissoc inh inactive and Rango complex inh inactive.
Screening O=C(O)CCc1ccc(-c2cccs2)n1CC1CCCO1 (configuration not stated) returned Lamin A splicing inactive, Rango dissoc inh 5.2µM and Rango complex inh inconclusive.
O=C(O)CCc1ccc(-c2ccc(F)cc2)n1CC1CCCO1 (configuration not stated) was read as Lamin A splicing inactive, Rango dissoc inh inactive and Rango complex inh inactive.
`COc1ccc(OC)c(NC(=O)c2oc3ccccc3c2NC(=O)C2CC2)c1` gave Rango dissoc inh inactive and Rango complex inh inactive.
Screening COc1cc(NS(=O)(=O)c2ccc(NC(=S)NC(=O)c3sc4ccccc4c3Cl)cc2)nc(OC)n1 returned Lamin A splicing inactive, Rango dissoc inh inactive and Rango complex inh inactive.
CN1/C(=C/c2cccc[n+]2C)Sc2ccccc21 was read as Rango dissoc inh 12µM and Rango complex inh inconclusive.
`COc1ccc(CN(CCN(C)C)c2ccccn2)cc1` gave Lamin A splicing inconclusive, Rango dissoc inh inactive and Rango complex inh inconclusive.
Screening Cc1cccc(C)c1Nc1nnc(SC/C(O)=C(\C#N)c2nc3ccccc3[nH]2)s1 returned Lamin A splicing inactive, Rango dissoc inh 15µM and Rango complex inh inconclusive.
For COc1ccc(Nc2cc(C)c3ccc(O)cc3n2)cc1 the results were Rango dissoc inh inactive and Rango complex inh inconclusive.
For Cc1c(C(=O)Nc2ccc(F)cc2)nnn1-c1cccc(C(F)(F)F)c1 the results were Rango dissoc inh inactive and Rango complex inh inactive.
`Cc1ccc(OC(C)C(=O)N(C)c2ccccc2)c([N+](=O)[O-])n1` (configuration not stated) gave Rango dissoc inh inactive and Rango complex inh inactive.
Screening Cc1c(N=C2Nc3cccc4cccc2c34)c(=O)n(-c2ccccc2)n1C returned Lamin A splicing inactive, Rango dissoc inh 2.6µM and Rango complex inh inconclusive.
Screening Cc1cc(Nc2ccccc2)nc2cc(O)ccc12 returned Lamin A splicing inconclusive, Rango dissoc inh 7.3µM and Rango complex inh inconclusive.
Cn1nnnc1SCC(=O)NCc1ccccc1 was read as Lamin A splicing inactive, Rango dissoc inh inactive and Rango complex inh inconclusive.
`O=C(O)c1ccccc1CSC1=NCCS1` gave Lamin A splicing inactive, Rango dissoc inh inactive and Rango complex inh inactive.
